Compound activity from PubChem BioAssay.
Rows were chosen to be rich in hits. Some 9.4% of all compounds tested hit in one or more screens of this group.
FLuc modulator – firefly luciferase modulation, counter-screen for miR-21 project | P08659 | purified FLuc, Km substrates, luminescence inhibition | Potency, µM (top dose mostly 57.5 µM), for the others: at the highest dose activity change, negative = inhibition, usual class: inhibitors | hit rate 6.9% among 360,000 | AID 588342;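 also: plate controls were vehicle for no effect and reference inhibitor for full effect; nearly all actives have a fitted effect of over 55% in size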
Target sequence (P08659 whole entry, looked up): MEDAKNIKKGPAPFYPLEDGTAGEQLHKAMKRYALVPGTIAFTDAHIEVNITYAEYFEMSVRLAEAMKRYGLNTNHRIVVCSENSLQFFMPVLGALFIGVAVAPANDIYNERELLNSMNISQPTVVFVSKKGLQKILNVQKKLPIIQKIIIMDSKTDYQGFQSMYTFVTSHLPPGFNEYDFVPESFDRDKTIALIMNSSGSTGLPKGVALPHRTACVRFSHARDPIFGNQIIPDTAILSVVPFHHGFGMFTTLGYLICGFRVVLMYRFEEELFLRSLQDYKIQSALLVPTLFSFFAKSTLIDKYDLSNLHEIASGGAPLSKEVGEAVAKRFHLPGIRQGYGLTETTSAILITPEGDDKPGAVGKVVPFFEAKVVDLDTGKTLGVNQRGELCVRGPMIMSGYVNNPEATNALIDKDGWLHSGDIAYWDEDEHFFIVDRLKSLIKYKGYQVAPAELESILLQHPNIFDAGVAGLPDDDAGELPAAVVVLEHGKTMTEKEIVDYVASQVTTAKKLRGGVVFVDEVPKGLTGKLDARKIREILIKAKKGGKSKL
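Biochemical qHTS of compounds, final roughly 60 µM downward over six points, against 10 nM purified firefly luciferase using Km concentrations of substrates (10 uM D-luciferin, 10 uM ATP) in Tris acetate pH 7.5 buffer; luminescence output.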
ELG1 genotox – induces genotoxicity in HEK293T cells with luciferase-tagged ELG1. Potency, µM (doses to about 46 µM), for the others: top-dose activity change, positive = activation, most hits filed as activators. AID 504466. HEK293T ELG1-luciferase reporter, luminescence, 16 h. hit rate 1.3% among 330,000; also: % of control where 0% means no effect; nearly all actives have a fitted effect of over 60% in size
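HEK293T cells expressing luciferase-tagged ELG1 were exposed to compound or DMSO vehicle for 16 hr at 37 °C and 5% CO2. Luciferase activity was then measured with ONE-Glo after 30 min at room temperature.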
NPC1 promoter act – activators of NPC1 promoter | Huh7 NPC1 promoter luciferase reporter, 24 h | Potency, µM (top dose mostly 9.22 µM), for the others: at the top dose activation, actives largely listed as activators | hit rate 2.4% among 320,000 | AID 485313; also: % of control where 0% means no effect; nearly all actives have a fitted effect of over 60% in size
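Stable NPC1-promoter luciferase Huh7 line; cpd (DMSO) 24 h, 37 °C, 5% CO2; Amplite luciferase reagent 10 min RT; luminescence readout. qHTS format.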
ELG1 repair inh – ELG1-dependent DNA repair inhibition | HEK293T ELG1-luciferase reporter, luminescence, 16 h; DNA damage induced by 5-fluorouridine | Potency, µM (top dose mostly 46.1 µM), inactives show at the top dose activity change, negative = inhibition, usual class: inhibitors | hit rate 2.3% among 330,000; also: % is scaled to controls: 0 for no effect and ±100 for the full control effect; nearly all actives have a fitted effect of over 55% in size
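Luminescence from the luciferase reporter, measured 30 min after ONE-Glo reagent at room temperature, was the read-out. Beforehand, 2,000 cells per well were exposed for 16 hr at 37 °C to 5-fluorouridine together with compound or vehicle.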
SMN2 splice enh – enhancers of SMN2 splice variant expression; Potency, µM (doses to about 46.1 µM), for the others: top-dose activity change, positive = activation, hits mostly activators; hit rate 2.8% among 210,000; HEK293 SMN2-luciferase splicing reporter, luminescence, 30-36 h; also: % of control where 0% means no effect; nearly all actives have a fitted effect of over 55% in size
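qHTS luciferase splicing reporter: luminescence rises when SMN2 exon 7 is included in transfected HEK293 cells. Compound exposure lasted 30-36 h at 37C, with 4.5 mM final sodium butyrate as control, followed by a ONE-Glo read.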
Rab9 promoter act – activates the Rab9 promoter. Huh7 Rab9 promoter-luciferase reporter, luminescence, 24 h. Potency, µM (titrated, usually from 9.22 µM), without a hit: top-dose activation, negative = inhibition, usual class: activators. hit rate 2.8% among 320,000; also: % of control where 0% means no effect; nearly all actives have a fitted effect of over 60% in size
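Luminescence from Amplite-detected luciferase (10 minutes, ambient) reports Rab9 promoter activation. Before that, stable Rab9-luciferase Huh7 cells (1500/well, reduced-serum OP-MEM I plus 10% FBS) were exposed to compound for 24 hours at 37C.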
Starred values were filed as active, the others as inactive; ! = not active in a repeat; [ ] = dose if it differs, or a comment. Calls follow the shape of the dose curve; as a rule, active = well fitted curve in the direction sought with a large enough effect; inconclusive = small, poorly fitted or top-dose-only effect, or another doubt; inactive = no such curve, though single readings can be large; an effect the other way counts as inactive or inconclusive. Potency is read from the fitted curve at half-maximal effect.

Results for CCN1CC2=C(OC(N)=C(C#N)C2c2ccccc2)/C(=C\c2ccccc2)C1 (stereo unspecified) ?
FLuc modulator: 0%; ELG1 genotox: -29%; NPC1 promoter act: -4%; ELG1 repair inh: inconclusive; SMN2 splice enh: -15%; Rab9 promoter act: -7%

What do the screens show for `CC(=C/c1ccco1)/C=N/NC(=O)CSc1nnc(SCc2ccc(C)cc2)s1`?
FLuc modulator: 2.7µM*; ELG1 genotox: 3%; NPC1 promoter act: 0%; ELG1 repair inh: inconclusive; SMN2 splice enh: -12%; Rab9 promoter act: -4%

How did Cc1cc(NCc2ccccc2)nc2ccccc12 do in these assays?
FLuc modulator: inconclusive; ELG1 genotox: -1%; NPC1 promoter act: -3%; ELG1 repair inh: inconclusive; SMN2 splice enh: -42%; Rab9 promoter act: 0%

How did COc1ccc(/C=C/C(=O)c2ccc(NC(=O)c3cccs3)cc2)cc1OC do in these assays?
FLuc modulator: 13µM*; ELG1 genotox: inconclusive; NPC1 promoter act: inconclusive; ELG1 repair inh: inconclusive; SMN2 splice enh: 16µM*; Rab9 promoter act: inconclusive

Results for CCCn1c(C)nc2c(NCCCN(CCO)CCO)nc(C)nc21 ?
SMN2 splice enh: -10%

Results for CC1=N/C(=C\c2ccc([N+](=O)[O-])cc2)C(=O)N1c1ccc(F)cc1F ?
FLuc modulator: 7.6µM*; ELG1 genotox: -1%; NPC1 promoter act: -4%; ELG1 repair inh: 11%; Rab9 promoter act: -1%

What do the screens show for `Cc1nnc(NC(=O)c2ccc(Br)cc2)s1`?
FLuc modulator: 2.7µM*; ELG1 genotox: inconclusive; NPC1 promoter act: inconclusive; ELG1 repair inh: inconclusive; SMN2 splice enh: inconclusive; Rab9 promoter act: 3.2µM*

Results for Cc1ccc(C(=O)/C=C/c2ccc3c(c2)OCO3)o1 ?
FLuc modulator: 2.4µM*; ELG1 genotox: 4%; NPC1 promoter act: -5%; ELG1 repair inh: inconclusive; SMN2 splice enh: 3%; Rab9 promoter act: 25%

What do the screens show for `CCCN1C(=O)c2cc(C(=O)Nc3ccccc3OC)ccc2C1Nc1ccccc1OC` (stereo unspecified)?
FLuc modulator: -2%; ELG1 genotox: -6%; NPC1 promoter act: -13%; ELG1 repair inh: inconclusive; Rab9 promoter act: -2%

Results for CCOc1ccc(-c2cnc3ccccc3n2)cc1 ?
FLuc modulator: 0.17µM*; ELG1 genotox: 0.52µM*; NPC1 promoter act: inconclusive; ELG1 repair inh: inconclusive; Rab9 promoter act: 4%

What do the screens show for `CC(C)CCn1c(=O)c2cccnc2n(CC(=O)Nc2ccc(F)cc2)c1=O`?
FLuc modulator: 5%; SMN2 splice enh: 6%

Results for Cc1ccc(C(=O)NNC(=O)COc2ccc(Cl)cc2C)o1 ?
FLuc modulator: 11µM*; ELG1 genotox: 2%; NPC1 promoter act: -4%; ELG1 repair inh: inconclusive; Rab9 promoter act: -3%

What do the screens show for `N#Cc1ccc(NC(=O)COCc2cc(-c3ccco3)on2)cc1`?
FLuc modulator: -6%

How did CCOc1cc(CNc2ncnc3nc[nH]c23)ccc1OC do in these assays?
FLuc modulator: -1%; ELG1 genotox: 21%; NPC1 promoter act: -1%; ELG1 repair inh: 7%; SMN2 splice enh: -69%; Rab9 promoter act: -7%

Results for CSc1ccc(C(=O)/C=C/c2ccc(N)cc2)cc1 ?
FLuc modulator: 0.76µM*; ELG1 genotox: 13µM*; NPC1 promoter act: inconclusive; ELG1 repair inh: inconclusive; SMN2 splice enh: 14µM*; Rab9 promoter act: 3.2µM*

How did COc1ccc(NC(=O)c2ccccc2[N+](=O)[O-])cc1 do in these assays?
FLuc modulator: -10%; ELG1 genotox: 7%; NPC1 promoter act: 13%; ELG1 repair inh: inconclusive; SMN2 splice enh: 20%; Rab9 promoter act: 18%

What do the screens show for `CC(=O)Nc1ccc(S(=O)(=O)Nc2cccc(-c3ccc(N4CCCCCC4)nn3)c2)cc1`?
FLuc modulator: 4.8µM*

What do the screens show for `COc1ccc(N2C(=O)CSC23C(=O)N(CC(=O)NC2CCCCC2)c2ccccc23)cc1` (stereo unspecified)?
FLuc modulator: -4%

How did Cc1ccc(CNC(=O)COc2ccc(C)nc2[N+](=O)[O-])cc1 do in these assays?
FLuc modulator: -2%; ELG1 genotox: 6%; NPC1 promoter act: -1%; ELG1 repair inh: 3%; SMN2 splice enh: 5%; Rab9 promoter act: 0%

How did Cc1cccc2c1OCC/C2=N\NC(=O)COc1ccccc1Cl do in these assays?
FLuc modulator: 3.8µM*; ELG1 genotox: inconclusive; NPC1 promoter act: 2.2µM*; ELG1 repair inh: inconclusive; SMN2 splice enh: 22%; Rab9 promoter act: 3.2µM*

What do the screens show for `CC(=O)Nc1ncc(N=Nc2cccc(C(F)(F)F)c2)s1`?
FLuc modulator: 0%; ELG1 genotox: 13%; NPC1 promoter act: 2%; ELG1 repair inh: 0%; Rab9 promoter act: 19%

What do the screens show for `Cc1ccnc(NC(=O)Nc2cccc(F)c2)n1`?
FLuc modulator: 7.6µM*; ELG1 genotox: inconclusive; NPC1 promoter act: 2.2µM*; ELG1 repair inh: inconclusive; SMN2 splice enh: 11µM*; Rab9 promoter act: 1.1µM*

How did C/C(N)=C(/C#N)C(=O)CSc1nnc(Nc2ccccc2)s1 do in these assays?
FLuc modulator: 21µM*; ELG1 genotox: inconclusive; NPC1 promoter act: inconclusive; ELG1 repair inh: inconclusive; SMN2 splice enh: 11µM*; Rab9 promoter act: 2µM*

How did CCCc1ccc(C(=O)NNc2ccccc2F)cc1 do in these assays?
FLuc modulator: 17µM*; ELG1 genotox: inconclusive; NPC1 promoter act: inconclusive; ELG1 repair inh: inconclusive; Rab9 promoter act: inconclusive

How did O=C(Nc1nnc(-c2ccccc2F)s1)Nc1ccccc1F do in these assays?
FLuc modulator: 6%; ELG1 genotox: 11%; NPC1 promoter act: inconclusive; ELG1 repair inh: inconclusive; SMN2 splice enh: inconclusive; Rab9 promoter act: 2µM*

How did Cc1cc(C)c(S(=O)(=O)NCCc2cc3ccc(C)cc3[nH]c2=O)c(C)c1 do in these assays?
FLuc modulator: -2%; SMN2 splice enh: 2%

Results for c1cnc2c(OCc3cn4cccnc4n3)cccc2c1 ?
FLuc modulator: inconclusive; ELG1 genotox: inconclusive; NPC1 promoter act: 18%; ELG1 repair inh: inconclusive; SMN2 splice enh: 9%; Rab9 promoter act: 23%
